Active and inactive are the calls of the source. Calls come from the whole dose curve; as a rule, active = well fitted curve in the direction sought with a large enough effect in the repeat runs; inconclusive = weak or mixed curves; inactive = flat fitted curve, though single readings scatter.
test: qHTS assay to test for compound auto fluorescence at 460 nm (blue) in HepG2 cells (AID 720687); settings: autofluorescence 405/460 nm, 1 h; series mostly up to 91.3 µM; fluorescence, % of fluorescent control: at the top concentration
How it was run: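 Blue-channel autofluorescence (Ex/Em 405/460 nm, triamterene-equivalent) was measured after 1 hr compound exposure at 37 C, 5% CO2. Cells were HepG2, plated overnight at 37 C in MEM plus 10% FBS.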
% is set by controls: 0 for no effect and ±100 for the full control effect.

Structure (SMILES)	fluorescence, % of fluorescent control	outcome
NC(=O)CI	0.0019% (inactive)	
O=C(CCl)c1ccc(Cl)cc1Cl		inactive
CO/C=C(/C(=O)OC)c1ccccc1COc1cccc(C(F)(F)F)n1	-0.0002% (inactive)	
[CH3][Sn]([CH3])([Cl])[Cl]		inactive
Cc1ccc(-c2c(Cl)nc(C#N)n2S(=O)(=O)N(C)C)cc1	-0.0183% (inactive)	
CCN(C)N=O	0.197% (inactive)	
CCC(Br)(CC)C(=O)NC(N)=O	-0.0188% (inactive)	
N#Cc1cc(I)c(O)c(I)c1	-0.0573% (inactive)	
O=[N+]([O-])C(Br)(CO)CO		inactive
COCCOCCO	0.149% (inactive)	
Nc1ccc(N=Nc2ccc(-c3ccc(N=Nc4c(S(=O)(=O)O)cc5cc(S(=O)(=O)O)c(N=Nc6ccccc6)c(O)c5c4N)cc3)cc2)c(N)c1	-0.021% (inactive)	
O=C1C(Cl)C(CCl)CN1c1cccc(C(F)(F)F)c1 (stereo not drawn)	-0.004% (inactive)	
CCOC(=O)[C@]1(c2ccccc2)Oc2ccccc2[C@@H]1N	0.0065% (inactive)	
O=C1NCN(c2ccccc2)C12CCN(CCCOc1ccc(F)cc1)CC2	-0.0029% [at 46 µM] (inactive)	
CCC(C)(NC(=O)c1cc(Cl)c(C)c(Cl)c1)C(=O)CCl (stereo not drawn)	-0.506% (inactive)	
NS(=O)(=O)C(F)(F)C(F)(F)C(F)(F)C(F)(F)C(F)(F)C(F)(F)C(F)(F)C(F)(F)F	0.0222% (inactive)	
CCn1cc[n+](C)c1		inactive
O=NN1CCNCC1	0.114% [at 95.7 µM] (inactive)	
CC(=O)c1cc2c(cc1C)C(C)(C)C(C)CC2(C)C (stereo not drawn)	-0.237% (inactive)	
O=C=Nc1ccc(Cl)cc1	-0.016% (inactive)	
CCOP(=S)(OCC)Oc1cc(Cl)c(Br)cc1Cl	0.0242% (inactive)	
C=CCN1CC[C@]23c4c5ccc(O)c4O[C@H]2C(=O)CC[C@@]3(O)[C@H]1C5		inactive
Nc1ccc([N+](=O)[O-])cc1[N+](=O)[O-]	-0.123% (inactive)	
